# Screening data as filed in PubChem.
# VLA-4 inh – inhibition in a human VLA-4 binding assay; P13612; VLA-4 expressing cells, ligand binding flow cytometry; inhibition, % (about 7 µM as worked out from the volumes in the protocol); 0.2% of 330,000 active; in the data active means inhibition above about 50%
# APOBEC3G inh – blocks human APOBEC3G single-stranded DNA deamination | Q9HC16 | recombinant A3G, ssDNA deamination FAM/TAMRA fluorescence | inhibition, % at 20 µM | 0.28% of 330,000 active;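 active means inhibition of at least 40% at 20 µM, with no more than 30% in the related APOBEC3A deaminase screen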;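 further: plate controls were DMSO wells with A3G for no effect and wells lacking A3G enzyme for full effect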
# beta cell repl – MIN6 beta-cell proliferation induction; MIN6 cells proliferation, ATPlite luminescence, 48 h; cells starved in 0.2% serum; 100% = growth in 10% serum; proliferation, % at 10 µM; 0.29% of 330,000 active; AID 2380;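 active means compounds whose signal lies at least 3.5 SD above the mean of all wells on their plate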;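 further: 0% = DMSO-treated cells in low-serum medium and 100% = 10% serum control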
# APOBEC3A inh – blocks human APOBEC3A ssDNA deamination. P31941. recombinant A3A, FAM/TAMRA ssDNA deamination fluorescence. inhibition, % at 20 µM. 0.41% of 330,000 active. AID 493011;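 active means at least 40% inhibition at 20 µM here, with at most 30% in a related deaminase screen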;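 further: plate controls were A3A with DMSO for no effect and wells lacking A3A enzyme for full effect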
# NRP1-CendR mod – alters CendR peptide binding to human NRP-1; 0.85% of 360,000 active; FAM-RPARPAR peptide binding to NRP-1, fluorescence polarization; O14786; AID 602438; inhibition, % at 25 µM;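 active means inhibition or corrected inhibition above about 18%, plus a signal ratio from 0.5 to 1.5, limit read from the data, passing the limit was not always enough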
# Target sequence (O14786 whole entry, looked up): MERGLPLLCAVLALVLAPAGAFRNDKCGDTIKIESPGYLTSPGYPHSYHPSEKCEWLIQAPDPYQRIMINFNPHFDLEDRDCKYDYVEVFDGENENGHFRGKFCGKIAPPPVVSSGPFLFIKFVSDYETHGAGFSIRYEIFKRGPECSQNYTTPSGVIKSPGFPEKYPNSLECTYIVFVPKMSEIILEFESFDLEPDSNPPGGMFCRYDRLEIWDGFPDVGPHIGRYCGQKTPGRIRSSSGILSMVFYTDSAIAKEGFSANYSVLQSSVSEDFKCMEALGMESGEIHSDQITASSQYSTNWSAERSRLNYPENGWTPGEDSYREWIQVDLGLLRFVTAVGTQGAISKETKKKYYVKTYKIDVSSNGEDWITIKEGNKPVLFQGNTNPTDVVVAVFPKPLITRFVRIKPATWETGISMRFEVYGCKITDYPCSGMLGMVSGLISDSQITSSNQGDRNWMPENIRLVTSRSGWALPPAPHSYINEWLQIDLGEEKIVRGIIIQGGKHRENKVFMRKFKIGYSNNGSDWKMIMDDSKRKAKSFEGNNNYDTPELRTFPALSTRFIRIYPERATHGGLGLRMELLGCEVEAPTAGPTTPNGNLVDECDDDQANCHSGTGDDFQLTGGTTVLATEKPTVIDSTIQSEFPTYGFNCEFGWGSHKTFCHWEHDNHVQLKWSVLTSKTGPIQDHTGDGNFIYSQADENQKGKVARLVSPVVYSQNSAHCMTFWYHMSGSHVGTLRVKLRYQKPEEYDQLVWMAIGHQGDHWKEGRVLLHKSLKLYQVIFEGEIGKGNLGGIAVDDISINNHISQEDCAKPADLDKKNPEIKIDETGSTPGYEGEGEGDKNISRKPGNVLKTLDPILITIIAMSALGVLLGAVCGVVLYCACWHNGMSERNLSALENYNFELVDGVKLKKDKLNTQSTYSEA
# VLA-4 allo CP – confirmation of allosteric modulators of human VLA-4 integrin; shares compounds with VLA-4 inh; U937 cells, HUTS-21 LIBS mAb binding, flow cytometry; LDV ligand present at threefold Kd; inhibition, % at 6.7 µM; 2% of 1,300 active; AID 2813; in the data active means inhibition above about 40%;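 further: 0% = ligand without compound and 100% = no ligand background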
# Active calls of the source: *; . = no result given. An excerpt weighted towards active compounds, which were near 1.8% of everything screened.
SMILES,VLA-4 inh,APOBEC3G inh,beta cell repl,APOBEC3A inh,NRP1-CendR mod,VLA-4 allo CP
COCCCn1c(C(=O)N2CC(C)OC(C)C2)cc2c(=O)n3ccccc3nc21 (centres undefined),19,-2,0,-2,10,.
O=C(O)c1ccccc1C(=O)Nc1cc(-c2ccccc2)[nH]n1,-9,-7,-3,-2,-3,.
Cc1nn(-c2cc(N3CCOCC3)ccc2N)c(=O)c2ccccc12,64*,-3,-1,-4,2,1
CN1CCN(C(=O)C2CCC(CNS(=O)(=O)c3cccc4cccnc34)CC2)CC1 (centres undefined),-2,-2,3,-2,-10,.
CCOc1cc(C(=O)N/N=C/C(Br)=C/c2ccccc2)cc(OCC)c1OCC,51*,-5,0,4,-1,18
Cc1ccc(C(=O)c2cc([N+](=O)[O-])ccc2N2CCOCC2)cc1C,18,-3,-4,-5,0,7
CC(C)(C)c1ccc(C(=O)NCCCN2CCN(CCCNC(=O)c3ccc(C(C)(C)C)cc3)CC2)cc1,40,-5,0,-1,-14,9
O=C(NC1CCCCC1)c1ccc(S(=O)(=O)NCc2ccco2)cc1,52*,-6,3,0,6,4
O=C(CNC(=O)c1ccc(-c2ccccc2)cc1)OCc1c(Cl)cccc1Cl,53*,1,0,1,4,6
COc1ccc(CCC(=O)N2CCN(S(=O)(=O)c3ccc(OC(F)(F)F)cc3)CC2)cc1,6,-10,3,-2,-2,.
Cc1ccc(NC(=O)CSCC(=O)N(C)CCOc2ccc(Cl)cc2)cc1,.,-10,0,1,0,.
OCCC1CN(Cc2cnc(-c3ccccc3)s2)CCN1C1CCCCC1 (centres undefined),-6,-4,-3,2,-7,.
CSc1ccc(CN(C)C(=O)C23CC4CC(CC(Cl)(C4)C2)C3)cc1,64*,-9,-3,0,9,-7
CC(=O)c1cccc(NC(=O)COC(=O)c2ccccc2C)c1,-35,4,-1,2,4,.
C=CCn1c(C)cc(C2=NNC(=NC(C)(C)C)SC2)c1C,46,-5,0,-3,6,-9
O=S(=O)([O-])C(c1ccccc1)[n+]1ccccc1 (centres undefined),3,-6,-4,-3,14,.
CC(C)Cc1nnc(NC(=O)c2cccc(S(=O)(=O)N3CCOCC3)c2)s1,-5,-1,-6,-1,5,.
Cc1nc2nc(SCC(=O)c3cccc([N+](=O)[O-])c3)[nH]c2cc1Br,44,-5,0,4,-6,-9
COc1ccc(C(=O)Nc2ccc(OCC(=O)N3CCOCC3)cc2)c(OC)c1OC,16,10,-2,3,-2,.
COc1cc(/C=C/c2noc(-c3ccccc3O)n2)cc(OC)c1OC,42,-4,0,3,2,-11
S=C(NCCCc1ccccc1)Nc1ccccc1Cl,50*,-7,-6,-3,0,19
COC(=O)C1=C(NC(=O)COc2ccc3ccccc3c2)CCS1,41,-7,2,-3,-1,-13
COc1cccc(C2CC(=O)Nc3cc4c(cc32)OCCO4)c1OC(C)C (centres undefined),-10,-6,-3,-3,1,-6
CCCNC(=O)Cn1c(=O)oc2cc(S(=O)(=O)N3CCCC3)ccc21,57*,-1,-2,1,2,-3
Cc1ccc(-n2c(-c3ccc(Cl)cc3)n[nH]c2=S)c(C)c1,8,5,-3,-12,10,.
SMILES,VLA-4 inh,APOBEC3G inh,beta cell repl,APOBEC3A inh,NRP1-CendR mod,VLA-4 allo CP
CN(CCOc1ccc(Cl)cc1)C(=O)c1cc(S(=O)(=O)N2CCOCC2)ccc1N1CCCC1,12,-6,-2,-4,9,.
COC(=O)C1CCCN1S(=O)(=O)c1ccccc1NC(=O)c1cc(OC)c(OC)c(OC)c1 (centres undefined),-1,-8,-1,-3,3,.
CCOC(=O)c1c(C)[nH]c(C(=O)COC(=O)C2(C)CC2(Cl)Cl)c1C (centres undefined),-9,0,-4,5,-3,3
CC(C)NC(=O)CS(=O)(=O)c1ccccc1,50*,0,0,3,16,6
O=C(Nc1cc(S(=O)(=O)N2CCCC2)ccc1OCC(F)(F)F)c1ccncc1,.,.,.,.,0,.
Cn1[nH]cc(C=NC(N)=O)c1=O,.,.,.,.,0,.
CN1C[C@@H]2C(c3ccc(Cl)nc3)C3(c4cccnc4)CC2(C3)[C@H]1c1ccccc1 (some centres undefined),5,-5,-1,1,10,.
CCc1noc(C)c1C(=O)N(C)CC(=O)Nc1cccc(OC)c1,0,0,-4,0,2,.
O=C(COC(=O)c1c(Cl)cccc1Cl)NC1CCCCCCC1,6,-6,0,-5,11,1
CCCCCOC(=O)C1=C(C)NC(=O)NC1c1ccc(OC)cc1 (centres undefined),19,-3,0,-3,7,.
CC(SC1=NCCN1S(C)(=O)=O)c1ccccc1 (centres undefined),14,-6,3,-6,-6,.
CCN(CC(=O)NCc1cccs1)C(=O)c1ccc(-c2cccc(C(F)(F)F)c2)o1,53*,-5,-3,-2,20,4
c1ccc2c(c1)ncn2Cc1nnc2sc(-c3ccncc3)nn12,9,34,-1,5,3,.
COc1ccccc1CC(=O)OC(C)C(=O)Nc1ccc(S(=O)(=O)N2CCCCC2)cc1 (centres undefined),54*,-6,0,-1,2,0
Cc1ccc(Oc2cnc3ccccc3n2)cc1,53*,-9,1,-5,-2,-5
Cc1[nH]c2ccccc2c1/C=C/c1cc[n+](C)cc1,.,.,.,.,129,.
CC(=O)c1c(C)[nH]c(C(=O)CSc2nnc(C3CCCCC3)n2N)c1C,52*,-4,1,0,-1,4
CN1C(=O)C(C)(C)c2cc(S(=O)(=O)NCCc3ccc(Cl)cc3)ccc21,-7,-2,-3,-3,2,-5
O=C(Cn1nc(C(=O)O)c2ccccc2c1=O)Nc1cc(S(=O)(=O)N2CCOCC2)ccc1Cl,6,-6,-1,-5,-2,.
CC1CN(S(=O)(=O)c2cccc(C(=O)OCc3cc(=O)oc4cc(O)ccc34)c2)CC(C)O1 (centres undefined),0,1,-2,12,-5,.
COc1cc2sc(-c3ccccc3OC)c(-c3ccc(OCCN4CCOCC4)cc3)c2cc1OC,.,1,.,0,0,3
COc1ccc(OC)c(-c2cc(C(=O)N3CCN(c4ncccn4)CC3)c3ccccc3n2)c1,95*,-1,1,-1,4,-1
COCCn1nnnc1C(c1ccc(OC)cc1OC)N1CCN(c2ccccc2F)CC1 (centres undefined),99*,6,-1,5,-4,0
O=C(Nc1cccc(Cl)c1)C1C2C=CC3(O2)C1C(=O)N(CCCN1CCCCC1)C3C(=O)NC1CCCCC1 (centres undefined),-4,-11,-2,-2,3,.
CNC(=S)N/N=C/c1c(C)nn(-c2cccc(Cl)c2)c1Cl,40,1,0,0,4,7
